Only some compounds are listed: those with a hit (about 3.7% of all), similar ones and a draw of the others.
BoNT F protease: BoNT F light chain protease inhibition. inhibition, % at 10 µM. Multiplex microsphere protease cleavage assay, flow cytometry. 360,000 tested, 0.22% active; in the data active means inhibition above about 35%, passing the limit was not always enough; inconclusive means no clear call, values can overlap the other calls
Anthrax LF inh2: anthrax lethal factor protease inhibition; P15917; multiplex microsphere protease cleavage assay, LF; inhibition, % at 10 µM; 360,000 tested, 0.12% active; AID 588501
Target sequence (P15917 whole entry, looked up): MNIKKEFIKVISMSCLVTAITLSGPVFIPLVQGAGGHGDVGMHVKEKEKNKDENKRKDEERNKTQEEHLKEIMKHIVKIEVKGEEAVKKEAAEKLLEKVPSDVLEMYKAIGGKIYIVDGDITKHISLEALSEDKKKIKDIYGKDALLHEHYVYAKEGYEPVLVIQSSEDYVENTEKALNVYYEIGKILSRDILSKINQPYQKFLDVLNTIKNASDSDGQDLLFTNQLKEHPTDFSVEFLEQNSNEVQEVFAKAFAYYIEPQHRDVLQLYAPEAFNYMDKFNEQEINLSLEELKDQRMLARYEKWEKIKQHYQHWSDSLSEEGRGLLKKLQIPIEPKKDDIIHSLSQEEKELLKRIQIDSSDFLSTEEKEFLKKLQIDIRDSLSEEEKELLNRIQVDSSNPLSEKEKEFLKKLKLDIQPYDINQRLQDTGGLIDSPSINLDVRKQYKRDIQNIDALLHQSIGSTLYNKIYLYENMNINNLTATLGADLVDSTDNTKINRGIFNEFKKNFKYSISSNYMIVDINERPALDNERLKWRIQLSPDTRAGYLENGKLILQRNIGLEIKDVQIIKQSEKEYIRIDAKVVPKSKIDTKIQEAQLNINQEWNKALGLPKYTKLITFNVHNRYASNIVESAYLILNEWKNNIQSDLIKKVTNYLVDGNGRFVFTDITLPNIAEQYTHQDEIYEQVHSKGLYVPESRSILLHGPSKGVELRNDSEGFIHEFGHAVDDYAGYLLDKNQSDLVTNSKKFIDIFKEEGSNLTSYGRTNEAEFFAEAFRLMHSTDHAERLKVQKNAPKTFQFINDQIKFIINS
BJeLR viability: kills HRASV12-expressing BJeLR cells | BJeLR (HRASV12) viability, CellTiter-Glo ATP luminescence, 48 h | 300,000 tested, 0.17% active | inhibition, % (test concentration not listed); in the data active means inhibition above about 50%; inconclusive means no clear call, values can overlap the other calls
BoNT-A LC inh2: inhibitors of Botulinum neurotoxin A light chain protease. multiplex microsphere protease substrate cleavage, flow cytometry. 360,000 tested, 0.17% active. inhibition, % at 10 µM. AID 588499
BH1578 lux ind: inducers of Vibrio cholerae quorum light production without autoinducers. activation, % at 18.7 µM. 350,000 tested, 0.16% active. AID 588436. V. cholerae BH1578 lux reporter, luminescence, 6 h; in the data active means activation mostly above about 9.7%, no sharp cut-off; inconclusive means no clear call, values can overlap the other calls; inactive means mostly below about 3.7%
Bead autofluor: counter-screen for toxin protease inhibitors: compound fluorescence | compound autofluorescence counterscreen, microsphere flow cytometry; active compounds read high | 360,000 tested, 3.1% active | AID 624483 | fluorescence intensity (no concentration beside the values); in the data active means fluorescence intensity above about 16000; inconclusive means no clear call, values can overlap the other calls
Numbers stand for hits; – = inactive; ? = inconclusive; · = no result shown. Unless noted, no stated cut-off is given here; in the data, active means inhibition above about 30%; inconclusive means no clear call, values can overlap the other calls; inactive means below that.

SMILES	BoNT F protease	Anthrax LF inh2	BJeLR viability	BoNT-A LC inh2	BH1578 lux ind	Bead autofluor
CCCCn1c(SCC(=O)Nc2nnc(CC)s2)nc2c1c(=O)n(C)c(=O)n2C	–	–	–	?	–	21466
COCCNC(=O)C1CCCN(C(=O)c2ccc3c(c2)C(C)(C)CCC3(C)C)CC1 (configuration not stated)	–	–	·	–	–	–
Cc1cc(/C=C(\C#N)C(=O)Nc2ccc(F)cc2)c(C)n1-c1ccc(N2CCOCC2)c([N+](=O)[O-])c1	–	–	–	–	–	22759
CS(=O)(=O)Nc1ccc(C(=O)Nc2ccccc2C(=O)N2CCCC2)cc1	–	–	–	–	–	20057
O=C(Nc1ccccc1)c1cc2c(=O)c3ccccc3oc2nc1C(F)(F)F	–	–	–	–	–	–
COc1cc(/C=C/C(=O)c2ccc([N+](=O)[O-])o2)ccc1O	–	–	92	–	–	–
COc1ccc(-c2cc(-c3ccccc3O)[nH]n2)cc1OC	–	–	–	–	–	–
COC(=O)c1cc(Cl)c(NC(=O)c2cc(OC)c(OC)c(OC)c2)cc1OC	–	–	–	–	–	21669
CCOC(=O)c1sc2ncnc(NCC(c3cccs3)N(C)C)c2c1C (configuration not stated)	–	–	–	–	–	24092
COc1cc(OC)c(OC)cc1CNC1CCCCCC1	–	–	–	–	–	18257
CC(C)c1ccc(-c2nnn(CCC#N)n2)cc1	–	–	–	–	–	–
NNc1ccc2c(C(F)(F)F)cc(C(F)(F)F)nc2n1	–	–	–	–	–	–
O=C(CSc1nnc(Cc2cccs2)n1CCc1ccccc1)N1CCCc2ccccc21	–	–	–	–	–	23460
O=C(c1ccncc1)N1CCN(S(=O)(=O)c2cccc(F)c2)CC1	–	–	–	–	–	–
CCCNC(=O)C1(C)CCN(C(=O)c2cccc(C(F)(F)F)c2)C1 (configuration not stated)	–	–	·	–	–	–
O=C(CN1CCc2ccccc2C1)N1CCN(S(=O)(=O)c2ccccc2)CC1	–	–	–	–	–	?
C=CCOC1COC2C(OCC=C)COC12 (configuration not stated)	–	–	·	–	–	–
OC1(c2ccc(F)cc2)CCNC1 (configuration not stated)	–	–	–	–	–	23064
COc1ccc(NC(=O)/C(C#N)=C/c2cc(C)n(-c3ccc(N4CCOCC4)c([N+](=O)[O-])c3)c2C)cc1	–	–	–	–	–	–
COc1ccc(S(=O)(=O)NC(=O)C2(C)CCN2C(=O)Cc2cc(C)cc(C)c2)cc1 (configuration not stated)	–	–	·	–	–	–
O=C(N/C(=C/c1ccco1)C(=O)N1CCCCCC1)c1ccccc1	–	–	–	–	–	–
CC(C)Oc1ccc(C(=O)O)c(C(=O)O)c1	–	–	–	?	–	25281
O=C(C1CCCN(S(=O)(=O)Cc2ccccc2)C1)N1CCC(Cc2ccccc2)CC1 (configuration not stated)	–	–	–	–	–	21341
O=C(Nc1cccc2ccccc12)c1nn(C23CC4CC(CC(C4)C2)C3)cc1[N+](=O)[O-]	–	–	–	–	–	24019
O=C(CC(NC(=O)c1ccccc1Cl)c1ccccc1)Nc1ccc2c(c1)OCO2 (configuration not stated)	–	–	·	–	–	20052
SMILES	BoNT F protease	Anthrax LF inh2	BJeLR viability	BoNT-A LC inh2	BH1578 lux ind	Bead autofluor
Cc1ccccc1C(=O)NC1CCCCCCC1	–	–	–	–	–	–
CC1CCCCN1C(=O)Cn1c(=O)n(CCC(=O)NCc2ccco2)c(=O)c2sccc21 (configuration not stated)	–	–	–	–	–	19227
CCOC(=O)CN(C(=O)CSc1nnc(CNc2ccc(C)cc2C)o1)c1ccccc1	–	–	–	–	–	21560
O=C(Nc1cccc(O)c1)N1CCOCC1	–	–	–	–	–	–
Cc1cccc(C)c1NC(=O)Cn1c(=O)n(CCC(=O)NCc2ccco2)c(=O)c2sccc21	–	–	–	–	–	20666
CC(C)N(C(=O)CSc1nnc(-c2cc3ccccc3cc2O)n1Cc1ccco1)C(C)C	–	–	–	?	–	20006
Cc1ccc(S(=O)(=O)N2CCN(C(=O)COC(=O)COc3ccccc3)CC2)cc1	–	–	–	–	–	20093
COc1cc(Cc2cc(OC)c(O)c(OC)c2)cc(OC)c1O	–	–	·	–	–	–
C=CCOc1ccc(CNC(C)(C)C)cc1OC	–	–	–	–	–	–
COc1ccccc1C(=O)Nc1ccc2c(c1)OCO2	–	–	–	–	–	23284
COc1ccc(C(=O)N2CCCC(c3cc(C(=O)Nc4ccccc4)no3)C2)cc1 (configuration not stated)	–	–	·	–	–	–
Cc1ccc(S(=O)(=O)CC2CSc3nc4ccccc4n32)cc1 (configuration not stated)	–	–	–	–	–	–
Cc1ccc(NC2=CC(=O)C(=O)c3ccccc32)cc1	–	–	–	–	–	16510
O=C(NCc1ccccc1)c1ccccc1OCC(=O)N1CCCCC1	–	–	–	–	–	22260
Cn1c(CNC(=O)c2cccs2)nnc1SCC(=O)Nc1ccccc1	–	–	–	–	–	–
Cn1c(SCC(=O)N2CCCc3ccccc32)nnc1-c1c[nH]c2ccccc12	–	–	–	–	–	–
C=CCNC(=S)NNC(=O)c1cccn(Cc2cccc(Cl)c2)c1=O	–	–	–	–	–	24135
COc1ccc(OC)c(N(CCN2C(=O)c3ccccc3C2=O)C(=O)CCl)c1	–	–	·	–	–	–
Cc1ccc(OCCn2cc(/C(N)=N/O)c3ccccc32)cc1C	–	–	–	–	–	17016
Cc1ccc2c(c1)N(CC(=O)N1CCCc3ccccc31)C(=O)CO2	–	–	–	–	–	16620
COc1cc(/C=C2/SC(=S)N(CC(=O)NNC(=O)c3ccc(F)cc3)C2=O)cc(OC)c1OC	–	–	·	–	–	–
CC(C)CNC(=O)C1(C)CCCN1C(=O)Cc1cccc2ccccc12 (configuration not stated)	–	–	·	–	–	–
CSc1ncnc2c1ncn2CCCNCc1ccc(C)o1	–	–	·	–	–	–
CCCn1cnc2cc(NCc3cccs3)ccc21	–	–	–	–	–	–
Cc1cccc(CSc2nncc(=O)[nH]2)c1	–	–	–	–	–	–
COc1ccc(CC(=O)NC2CCN(CC(=O)Nc3ccc4c(c3)OCCO4)CC2)cc1OC	–	–	–	–	–	23401
CCOC(=O)C1=C(O)c2ccccc2C(=O)/C1=C\c1ccc(CC)cc1	–	–	–	–	–	21598

High-throughput results from PubChem.
